# From PubChem BioAssay
# Shown are actives, neighbours in structure and some others; about 3.7% of the full set was active somewhere.
# V-ATPase pHluor = regulators of yeast V-ATPase proton pumping, primary screen, pHLuorin cytosolic pH fluorescence | S. cerevisiae | response, % at 10 µM | actives 0.37% (n = 350,000); in the data active = response mostly above about 7.3%, no sharp cut-off; inactive = mostly below about 5.4%; note: actives read high
# TIM10 inh = growth inhibitors of isogenic TIM10 control yeast, primary screen, counter-screen for tim10-1 yeast inhibitor project, luminescence, uHTS. S. cerevisiae TIM10 strain growth, BacTiter-Glo luminescence, 24 h. inhibition, % at 10 µM. actives 1.4% (n = 330,000);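 active = inhibition of 40% or more at the single tested concentration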;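 note: wild-type TIM10 isogenic control strain grown at permissive 25 °C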
# PfHsp90 set2 = growth inhibition of PfHsp90-expressing yeast, primary screen, antimalarial PfHsp90 inhibitor project, S. cerevisiae, BacTiter-Glo luminescence, single point, set 2; AID 504621, 2011; inhibition, % at 9.4 µM; BacTiter-Glo ATP, 48 h; yeast lacking PDR1 and PDR3 efflux regulators; actives 0.32% (n = 310,000);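 active = every replicate shows inhibition above about 80%, whatever the replicate mean, limit read from the data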;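 note: 0% = DMSO neutral controls and 100% = 20 µM radicicol positive controls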
# tim10-1 inh = growth inhibitors of tim10-1 mutant yeast, primary screen, luminescence, uHTS. S. cerevisiae tim10-1 ts strain growth, BacTiter-Glo, 24 h. inhibition, % at 20 µM. actives 2.2% (n = 330,000). AID 463190, 2010;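 active = inhibition of at least 40%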;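 note: mutant grown at 25 °C; 0% = DMSO wells with yeast and 100% = wells holding no yeast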
# tim23-1 inh = growth inhibitors of tim23-1 mutant yeast, primary screen, luminescence, uHTS | S. cerevisiae tim23-1 growth, BacTiter-Glo luminescence, 24 h | inhibition, % at 20 µM | actives 1.3% (n = 330,000) | AID 463212, 2010;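 active = growth inhibition of the mutant yeast at or above 50%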;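 note: temperature-sensitive mutant grown at 25 °C; plate controls were DMSO-treated mutant yeast for no effect and medium wells lacking yeast for full effect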
# tim10-1 confirm = growth inhibitors of tim10-1 mutant yeast, confirmation, single concentration, luminescence, S. cerevisiae; inhibition, % at 20 µM; actives 56% (n = 7,400); AID 463213, 2010; shares compounds with tim10-1 inh; S. cerevisiae tim10-1 ts strain growth, BacTiter-Glo, 24 h;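 active = inhibition of yeast growth at or above a set limit in either of two repeat tests at 20 µM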;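 note: tim10-1 mutant grown at permissive 25 °C to find synthetic lethal compounds; 0% = DMSO yeast wells and 100% = medium wells without yeast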
# TIM10 conf = growth inhibitors of wild-type TIM10 yeast, confirmation, counter-screen for tim10-1 synthetic lethality project, single concentration, luminescence, S. cerevisiae. shares compounds with TIM10 inh. S. cerevisiae tim10 strain growth, BacTiter-Glo luminescence, 24 h. inhibition, % at 10 µM. actives 63% (n = 4,600). AID 463215, 2010;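 active = inhibition of yeast growth at or above a set limit in either of two replicates at 10 µM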;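 note: this counterscreen used the strain with wild-type TIM10; 0% = yeast with DMSO and 100% = medium wells lacking yeast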
# Starred values were filed as active, the others as inactive; . = no result given.
SMILES,V-ATPase pHluor,TIM10 inh,PfHsp90 set2,tim10-1 inh,tim23-1 inh,tim10-1 confirm,TIM10 conf
CN(C)C=Nc1ncc2c3ccccc3n(CCN(C)C)c2c1C#N,-0.9,75.8*,-1.0,51.3*,44.3,64.0*,74.8*
COc1c(Cl)cc(Cl)cc1CNCCNCC(C)O (configuration not stated),0.3,2.1,30.5,5.8,-16.3,.,.
CC1CCN(C(=S)SCc2nc(N)nc(Nc3ccccc3)n2)CC1,-3.1,43.5*,11.5,40.8*,42.4,19.1,33.8*
O=C(c1cnn2c(C(F)F)cc(-c3ccccc3)nc12)N1CCN(Cc2ccc3c(c2)OCO3)CC1,-0.9,15.6,9.4,16.5,7.1,.,.
O=C(NCCC1=CCCCC1)c1ccc(Cl)c(S(=O)(=O)Nc2ccccc2)c1,-4.9,27.4,29.7,33.5,39.3,.,.
CCOc1ccc(NC(=O)CN(C)C(=O)c2ccc3nc(CC)c(CC)nc3c2)cc1OCC,1.6,-5.0,8.1,-1.3,19.4,.,.
Cc1ccc2nc(-c3cccc(Br)c3)cc(C(=O)NC3=NCCS3)c2c1,-2.7,29.0,-10.7,33.8,19.8,.,.
CN(C)/N=C/c1ccc(Sc2ccc([N+](=O)[O-])cc2[N+](=O)[O-])o1,-0.2,40.3*,15.5,42.9*,26.6,43.6*,46.8*
CSc1ccc(C(=O)C2CCCN(C(=O)c3nonc3C)C2)cc1 (configuration not stated),-2.2,-6.7,4.5,23.1,18.9,.,.
COc1ccc(NC(=S)NCc2cccs2)cc1,0.8,3.8,10.7,-0.6,8.6,.,.
COc1ccc(N2CCN(C(=O)c3ccc(Br)cc3)CC2)c([N+](=O)[O-])c1,-0.1,52.6*,104.8*,54.2*,45.4,47.9*,63.2*
Nc1c(OS(=O)(=O)c2ccccc2)cccc1OS(=O)(=O)c1ccccc1,0.7,.,.,.,.,.,.
O=C(CCc1ccc(S(=O)(=O)N2CCOCC2)cc1)OCC(=O)c1ccccc1,-0.3,-3.1,65.2,2.3,12.0,.,.
O=S(=O)(Nc1nc2ccccc2nc1N1CCN(CCO)CC1)c1cc(F)ccc1F,-2.6,-1.8,4.6,14.8,6.2,.,.
O=C(Nc1cccc(S(=O)(=O)N2CCCCC2)c1)Nc1ccc(Cl)cc1Cl,2.0,45.6*,-2.1,44.3*,44.0,22.6,39.0*
COc1ccccc1C(=O)NC(=S)Nc1ccc(Cc2ccncc2)cc1,-1.4,15.5,-18.3,22.9,16.6,.,.
O=S(=O)(c1ccc2[nH]c3c(c2c1)CCCC3)N1CCCCC1,6.1,41.3*,0.0,40.1*,48.8,28.4,34.5*
COc1cc(/C=C2/C(C)=C(C#N)c3nc(N)c(C#N)c(C)c32)ccc1OCC(=O)O,-2.6,41.7*,-9.0,40.9*,43.1,23.3,32.2*
COc1ccccc1/C=C/C(=O)c1ccc(NC(C)=O)cc1,1.2,43.7*,2.9,42.8*,33.3,24.2,-3.0
COc1cc(C(=O)OCC(=O)c2ccccc2)cc2c1OCCO2,-1.2,22.7,.,30.1,26.5,.,.
COc1ccccc1Cn1c(=O)c2ccccc2n2c(Sc3ncnc4sccc34)nnc12,2.8,44.9*,-0.1,43.3*,45.1,34.5*,29.9
COC(=O)CCC(=O)c1oc2ccc(Br)cc2c1N,1.2,44.0*,.,41.3*,44.9,34.2*,31.5*
N#Cc1ccc(OCc2cccc(S(=O)(=O)N3CCOCC3)c2)cc1,-7.3,-5.4,-25.1,8.6,7.8,.,.
Cc1ccc(OCC(=O)NNC(=O)C(C)Sc2ncnc3sc(C)c(C)c23)cc1 (configuration not stated),0.3,54.8*,9.0,42.0*,40.5,41.8*,16.4
O=C(CCc1nnc(C2(c3ccc(Cl)cc3)CCC2)o1)N1CCCC1,0.4,18.2,-32.4,15.8,17.9,.,.
